# The supplement of paper PMC3545927
# Some of the results follow. The true hit rate is not given.
# Target: furin, P09958
# Assay: furin cleavage Z-score vs untreated control; higher = more cleavage, active = 3.5 or more, inactive = 1 or less, 8 variable residues between constant flanks
# How it was run: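 Purified furin cleaved 8-mer peptides that were fused to a cDNA oligonucleotide and held on magnetic beads by their N-terminus. Each 0.01 ml reaction used a 1:10 enzyme:substrate ratio in 50 mM HEPES pH 7.5 with CaCl2 and NaCl and ran 7.5, 15 or 30 min. Released DNA was adapter-tagged by PCR and sequenced, and read counts gave abundance. The cleavage Z-score came from log counts against furin-free reactions, lowess-adjusted and scaled by median absolute deviation.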
# Chain of furin, P09958 (P09958 whole entry): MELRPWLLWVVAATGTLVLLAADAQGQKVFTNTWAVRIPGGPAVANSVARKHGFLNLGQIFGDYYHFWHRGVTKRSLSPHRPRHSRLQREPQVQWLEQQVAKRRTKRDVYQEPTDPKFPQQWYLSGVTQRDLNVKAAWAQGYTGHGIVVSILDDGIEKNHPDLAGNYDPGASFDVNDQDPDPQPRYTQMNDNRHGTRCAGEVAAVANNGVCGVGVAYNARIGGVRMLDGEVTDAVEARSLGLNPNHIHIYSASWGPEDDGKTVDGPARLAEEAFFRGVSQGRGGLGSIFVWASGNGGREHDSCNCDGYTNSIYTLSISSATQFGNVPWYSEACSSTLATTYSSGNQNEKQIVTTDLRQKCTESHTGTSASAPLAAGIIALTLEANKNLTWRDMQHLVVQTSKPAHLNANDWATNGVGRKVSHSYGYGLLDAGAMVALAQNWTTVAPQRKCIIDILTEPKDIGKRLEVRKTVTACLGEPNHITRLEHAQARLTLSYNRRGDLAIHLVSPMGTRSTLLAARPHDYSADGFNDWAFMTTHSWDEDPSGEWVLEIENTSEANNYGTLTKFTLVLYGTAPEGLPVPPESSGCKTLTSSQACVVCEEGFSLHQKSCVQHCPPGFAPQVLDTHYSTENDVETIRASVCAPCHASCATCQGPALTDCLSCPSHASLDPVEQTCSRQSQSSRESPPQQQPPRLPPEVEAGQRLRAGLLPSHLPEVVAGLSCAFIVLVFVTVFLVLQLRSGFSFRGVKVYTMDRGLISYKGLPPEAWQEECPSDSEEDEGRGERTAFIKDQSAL
Sequence,furin cleavage Z-score (7.5 min),furin cleavage Z-score (15 min),furin cleavage Z-score (30 min)
CAKIARPKKRAGNASASA [FS-40],0.288 (inactive),-0.123 (inactive),-0.964 (inactive)
CAAKSRPKRRAGNASASA [FS-641],10.7 (active),12 (active),8.13 (active)
CAHSKRKISWAGNASASA [FS-2865],1.39,0.543 (inactive),1.88
CAAKSRPVRGAGNASASA [FS-523],6.42 (active),5.25 (active),5.42 (active)
CAAKSKFGYGAGNASASA [HC1419],0.282 (inactive),0.423 (inactive),0.234 (inactive)
CAMSKRDVLDAGNASASA [FS-2873],-0.828 (inactive),-0.533 (inactive),-0.677 (inactive)
CAADVIPVRRAGNASASA [HC729],-0.626 (inactive),1.64,0.64 (inactive)
CAGCTWMNSTAGNASASA [HC436],0.97 (inactive),0.0364 (inactive),1.16
CAAAGQLDLSAGNASASA [HC1641],-0.412 (inactive),0.71 (inactive),-1.04 (inactive)
CAEVNTSTWVAGNASASA [HC2201],0.639 (inactive),0.541 (inactive),1.06
CAVVCKSMSYAGNASASA [HC91],-0.0467 (inactive),0.255 (inactive),0.551 (inactive)
CATWPCSGSWAGNASASA [HC1848],-0.614 (inactive),-1.25 (inactive),-0.879 (inactive)
CASLTPCTCGAGNASASA [HC720],-1.42 (inactive),-1.23 (inactive),-1.24 (inactive)
CALEECSQHLAGNASASA [HC1665],0.42 (inactive),0.627 (inactive),0.0701 (inactive)
CAAKSRPVRDAGNASASA [FS-522],8.85 (active),8.99 (active),6.37 (active)
CARKSRPVSVAGNASASA [FS-2273],0.443 (inactive),-0.359 (inactive),1.47
CARVKRIFYQAGNASASA [FS-2530],1.69,-1.51 (inactive),0.645 (inactive)
CARVESENKVAGNASASA [HC1282],0.35 (inactive),-0.0116 (inactive),1.18
CARSKRSWMWAGNASASA [FS-2459],0.863 (inactive),2.1,6.05 (active)
CARVKRGWVWAGNASASA [FS-2101],2.07,4.37 (active),8.77 (active)
CARSKRGWVWAGNASASA [FS-2605],0.844 (inactive),3.21,4 (active)
CARVKRGSKVAGNASASA [FS-2100],2.43,3.33,4.45 (active)
CARPKRGWVWAGNASASA [FS-2164],-0.398 (inactive),-0.529 (inactive),2.44
